Test results from the supplement of paper PMC10849652.
Targets with a hit are over-represented here; the source holds about 7,900 in all. About 0.6% of all pairs of compound and target were hits.

compound: CCn1cc(-c2ccnc3[nH]c(-c4cccc(CN(C)C)c4)cc23)c(-c2ccc(NC(=O)N(C)C)cc2)n1; experiment: log2 fold change, soluble protein after heating vs DMSO (PISA); higher = thermal stabilisation; K562 cells, 10 uM, 30 min; active = over 0.2 and 3.5 SD of the protein, either way, in both replicates (recomputed)
Outline: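 Quantification of soluble protein used TMTpro 16plex LC-MS/MS, with channel sums equalised. Samples were the supernatant after 21,000xg for 90 min of pooled aliquots from K562 cells (2×10^6 cells/mL) treated with 10 μM compound for 30 min, heated for 3 min over 48°C-58°C, and extracted in PBS with 0.5% NP-40 at 4°C. Values, from duplicates, describe thermal stability against control samples on a log2 fold-change scale.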

UniProt Q14157, sequence (Q14157 whole entry, looked up): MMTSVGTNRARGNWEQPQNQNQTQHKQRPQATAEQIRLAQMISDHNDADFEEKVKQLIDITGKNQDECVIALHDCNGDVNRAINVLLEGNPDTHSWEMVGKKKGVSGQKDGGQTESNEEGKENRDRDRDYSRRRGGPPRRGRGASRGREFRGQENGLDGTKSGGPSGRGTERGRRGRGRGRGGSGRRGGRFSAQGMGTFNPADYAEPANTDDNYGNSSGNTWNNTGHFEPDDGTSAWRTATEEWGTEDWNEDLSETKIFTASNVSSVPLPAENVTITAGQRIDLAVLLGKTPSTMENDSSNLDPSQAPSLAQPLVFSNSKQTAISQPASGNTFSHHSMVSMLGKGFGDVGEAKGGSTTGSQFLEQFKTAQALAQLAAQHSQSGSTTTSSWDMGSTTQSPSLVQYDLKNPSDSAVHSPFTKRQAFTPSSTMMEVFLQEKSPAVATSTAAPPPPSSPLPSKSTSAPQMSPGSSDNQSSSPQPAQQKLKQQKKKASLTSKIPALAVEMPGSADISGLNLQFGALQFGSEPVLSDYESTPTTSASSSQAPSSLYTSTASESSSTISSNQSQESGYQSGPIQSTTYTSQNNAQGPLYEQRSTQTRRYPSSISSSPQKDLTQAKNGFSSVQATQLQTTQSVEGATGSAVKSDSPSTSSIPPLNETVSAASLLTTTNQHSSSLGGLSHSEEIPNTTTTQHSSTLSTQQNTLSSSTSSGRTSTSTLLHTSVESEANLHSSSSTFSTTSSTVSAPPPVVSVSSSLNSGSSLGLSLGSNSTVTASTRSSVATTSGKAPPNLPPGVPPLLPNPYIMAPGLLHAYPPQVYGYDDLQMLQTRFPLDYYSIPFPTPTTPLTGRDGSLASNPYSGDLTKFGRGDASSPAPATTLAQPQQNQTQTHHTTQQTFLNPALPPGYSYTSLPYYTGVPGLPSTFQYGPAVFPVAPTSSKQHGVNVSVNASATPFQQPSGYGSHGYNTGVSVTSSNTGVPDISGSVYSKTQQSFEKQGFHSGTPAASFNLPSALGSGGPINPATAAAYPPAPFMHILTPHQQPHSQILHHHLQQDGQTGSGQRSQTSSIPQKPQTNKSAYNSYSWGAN
UniProt O14980, sequence (O14980 whole entry, looked up): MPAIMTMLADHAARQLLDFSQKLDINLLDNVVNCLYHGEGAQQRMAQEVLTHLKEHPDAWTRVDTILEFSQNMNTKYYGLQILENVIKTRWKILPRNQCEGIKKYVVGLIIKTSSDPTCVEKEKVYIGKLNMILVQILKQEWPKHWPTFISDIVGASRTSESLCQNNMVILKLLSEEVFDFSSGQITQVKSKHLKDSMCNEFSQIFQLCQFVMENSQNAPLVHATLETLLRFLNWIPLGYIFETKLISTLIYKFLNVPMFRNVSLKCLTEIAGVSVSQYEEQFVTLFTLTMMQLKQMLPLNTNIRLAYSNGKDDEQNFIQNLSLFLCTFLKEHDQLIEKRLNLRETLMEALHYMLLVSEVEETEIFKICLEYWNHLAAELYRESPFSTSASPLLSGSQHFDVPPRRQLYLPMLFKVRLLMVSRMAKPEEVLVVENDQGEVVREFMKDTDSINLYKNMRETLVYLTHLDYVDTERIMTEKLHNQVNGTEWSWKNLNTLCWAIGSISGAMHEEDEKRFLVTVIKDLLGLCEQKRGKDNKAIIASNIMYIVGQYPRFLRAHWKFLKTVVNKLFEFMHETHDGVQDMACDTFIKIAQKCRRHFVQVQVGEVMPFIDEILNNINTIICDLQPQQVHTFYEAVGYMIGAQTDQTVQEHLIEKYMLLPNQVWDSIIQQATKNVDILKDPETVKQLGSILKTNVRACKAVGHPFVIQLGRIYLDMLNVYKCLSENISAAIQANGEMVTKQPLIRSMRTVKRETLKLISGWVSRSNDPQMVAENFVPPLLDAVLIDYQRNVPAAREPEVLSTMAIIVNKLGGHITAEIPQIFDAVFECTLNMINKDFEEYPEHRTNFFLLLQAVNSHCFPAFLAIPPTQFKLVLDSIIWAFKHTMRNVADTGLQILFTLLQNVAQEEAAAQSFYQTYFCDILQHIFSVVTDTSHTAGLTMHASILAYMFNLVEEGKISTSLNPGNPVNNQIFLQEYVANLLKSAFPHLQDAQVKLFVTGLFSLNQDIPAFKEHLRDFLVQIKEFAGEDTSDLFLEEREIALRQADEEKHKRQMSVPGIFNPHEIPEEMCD
UniProt Q9UDW1, sequence (Q9UDW1 whole entry, looked up): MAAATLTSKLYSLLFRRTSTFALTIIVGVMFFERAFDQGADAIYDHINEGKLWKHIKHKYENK
UniProt Q01081, sequence (Q01081 whole entry, looked up): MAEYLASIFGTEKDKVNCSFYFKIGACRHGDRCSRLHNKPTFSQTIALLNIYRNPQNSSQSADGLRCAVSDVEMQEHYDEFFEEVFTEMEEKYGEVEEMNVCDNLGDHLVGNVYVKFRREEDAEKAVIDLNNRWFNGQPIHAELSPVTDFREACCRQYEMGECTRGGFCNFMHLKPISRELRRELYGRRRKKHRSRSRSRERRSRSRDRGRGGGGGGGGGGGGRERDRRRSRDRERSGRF
UniProt O94967, sequence (O94967 whole entry, looked up): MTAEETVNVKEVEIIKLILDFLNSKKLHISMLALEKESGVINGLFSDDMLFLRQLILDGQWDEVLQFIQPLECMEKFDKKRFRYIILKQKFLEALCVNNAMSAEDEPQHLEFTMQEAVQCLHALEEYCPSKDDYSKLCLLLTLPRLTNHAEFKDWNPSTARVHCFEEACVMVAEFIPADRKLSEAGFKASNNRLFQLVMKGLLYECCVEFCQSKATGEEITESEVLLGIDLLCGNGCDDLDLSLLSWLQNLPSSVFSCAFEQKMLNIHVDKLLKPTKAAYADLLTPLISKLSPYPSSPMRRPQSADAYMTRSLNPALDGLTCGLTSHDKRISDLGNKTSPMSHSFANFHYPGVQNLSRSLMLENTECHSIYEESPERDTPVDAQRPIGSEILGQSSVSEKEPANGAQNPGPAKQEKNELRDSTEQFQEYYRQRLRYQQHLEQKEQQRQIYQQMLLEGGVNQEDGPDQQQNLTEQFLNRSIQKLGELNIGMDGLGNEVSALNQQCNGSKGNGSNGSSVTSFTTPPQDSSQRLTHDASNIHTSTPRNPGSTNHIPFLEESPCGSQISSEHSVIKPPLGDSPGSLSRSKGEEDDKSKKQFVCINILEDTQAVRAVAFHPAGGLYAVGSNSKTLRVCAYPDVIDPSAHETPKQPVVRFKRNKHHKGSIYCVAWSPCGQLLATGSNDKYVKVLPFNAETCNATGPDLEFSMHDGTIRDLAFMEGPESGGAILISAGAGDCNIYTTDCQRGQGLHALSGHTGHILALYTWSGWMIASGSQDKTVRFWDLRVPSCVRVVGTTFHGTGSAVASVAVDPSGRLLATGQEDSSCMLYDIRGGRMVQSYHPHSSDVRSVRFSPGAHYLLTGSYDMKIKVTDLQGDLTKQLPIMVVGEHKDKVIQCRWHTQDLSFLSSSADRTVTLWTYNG
UniProt Q7Z392, sequence (Q7Z392 whole entry, looked up): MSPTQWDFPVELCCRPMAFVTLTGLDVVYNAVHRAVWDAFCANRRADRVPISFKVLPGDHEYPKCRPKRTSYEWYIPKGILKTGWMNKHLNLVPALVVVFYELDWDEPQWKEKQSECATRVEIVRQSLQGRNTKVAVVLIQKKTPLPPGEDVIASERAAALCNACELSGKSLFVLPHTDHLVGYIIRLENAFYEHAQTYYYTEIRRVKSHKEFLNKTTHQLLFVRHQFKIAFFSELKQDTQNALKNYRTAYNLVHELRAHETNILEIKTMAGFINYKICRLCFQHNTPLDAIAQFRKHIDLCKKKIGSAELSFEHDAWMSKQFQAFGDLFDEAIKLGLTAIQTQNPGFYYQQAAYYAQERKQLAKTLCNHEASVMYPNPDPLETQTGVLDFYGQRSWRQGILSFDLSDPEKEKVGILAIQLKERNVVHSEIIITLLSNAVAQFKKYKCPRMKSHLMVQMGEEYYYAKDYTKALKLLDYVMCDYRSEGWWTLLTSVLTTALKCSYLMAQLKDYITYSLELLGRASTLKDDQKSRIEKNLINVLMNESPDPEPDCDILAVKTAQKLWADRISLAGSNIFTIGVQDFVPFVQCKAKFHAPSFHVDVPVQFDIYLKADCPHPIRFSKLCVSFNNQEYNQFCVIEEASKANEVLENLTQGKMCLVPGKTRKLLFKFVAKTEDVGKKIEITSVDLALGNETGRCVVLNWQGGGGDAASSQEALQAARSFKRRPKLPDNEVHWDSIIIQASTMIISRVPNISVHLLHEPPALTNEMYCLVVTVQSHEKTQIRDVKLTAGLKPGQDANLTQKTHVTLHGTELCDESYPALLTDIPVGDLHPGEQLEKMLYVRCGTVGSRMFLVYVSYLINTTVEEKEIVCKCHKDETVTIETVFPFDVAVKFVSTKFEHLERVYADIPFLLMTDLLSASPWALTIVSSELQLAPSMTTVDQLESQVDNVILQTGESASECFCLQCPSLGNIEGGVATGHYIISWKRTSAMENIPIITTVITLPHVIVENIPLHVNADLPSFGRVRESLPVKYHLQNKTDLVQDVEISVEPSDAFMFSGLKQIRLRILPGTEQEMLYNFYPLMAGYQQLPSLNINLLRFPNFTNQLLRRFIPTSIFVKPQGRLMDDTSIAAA
UniProt Q8N4H5, sequence (Q8N4H5 whole entry, looked up): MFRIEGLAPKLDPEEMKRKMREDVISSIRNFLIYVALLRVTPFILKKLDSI
UniProt Q99757, sequence (Q99757 whole entry, looked up): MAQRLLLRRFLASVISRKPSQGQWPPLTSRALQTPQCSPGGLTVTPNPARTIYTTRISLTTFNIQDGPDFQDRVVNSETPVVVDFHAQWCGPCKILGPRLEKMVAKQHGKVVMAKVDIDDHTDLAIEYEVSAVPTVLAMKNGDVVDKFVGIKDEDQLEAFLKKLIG
UniProt Q16763, sequence (Q16763 whole entry, looked up): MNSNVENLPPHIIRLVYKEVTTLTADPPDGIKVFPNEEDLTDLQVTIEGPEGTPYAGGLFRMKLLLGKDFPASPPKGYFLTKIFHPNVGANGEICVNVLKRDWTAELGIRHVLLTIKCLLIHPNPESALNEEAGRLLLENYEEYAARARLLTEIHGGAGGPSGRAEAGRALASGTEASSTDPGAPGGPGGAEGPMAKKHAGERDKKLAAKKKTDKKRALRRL

log2 fold change, inactive:
WDHD1 (UniProt O75717) -0.033
TOMM5 isoform 2 (UniProt Q8N4H5) 0.039
WDR41 (UniProt Q9HAD4) -0.043
XPO5 (UniProt Q9HAV4) -0.04
VARS2, A0A0G2JL52 -0.013
WNK1 isoform 7 (UniProt Q9H4A3) -0.005
TRIM28 (UniProt Q13263) 0
WRB (UniProt O00258) -0.02
UBR2 (UniProt Q8IWV8) -0.039
UBE2S (UniProt Q16763) 0.015
VPS13B (UniProt Q7Z7G8) -0.008
TRMT10C (UniProt Q7L0Y3) -0.057
XPNPEP3 (UniProt Q9NQH7) -0.076
TMEM189-UBE2V1 (UniProt I3L0A0) 0.048
USP15 (UniProt Q9Y4E8) -0.056
VWA8 (UniProt A3KMH1) -0.094
TUBAL3 (UniProt A6NHL2) -0.013
XPO1 (UniProt O14980) -0.13
U2AF2 (UniProt P26368) 0
WDR47 (UniProt O94967) -0.055
U2AF1 isoform 2 (UniProt Q01081) -0.015
XPNPEP1 isoform 3 (UniProt Q9NQW7) -0.043
UBA1 (UniProt P22314) -0.008
WDR4 (UniProt P57081) -0.06
VPS35L (UniProt Q7Z3J2) 0.071
UBA6 -0.031
UQCR10 (UniProt Q9UDW1) -0.112
TRAPPC11 (UniProt Q7Z392) -0.032
TXN2 (UniProt Q99757) -0.089
UBAP2L isoform 1 (UniProt Q14157) 0.026
TMEM208 (UniProt Q9BTX3) -0.022
UBAP2L isoform 5 (UniProt Q14157) 0.004
TXNIP (UniProt Q9H3M7) -0.066
VRK2 (UniProt Q86Y07) -0.005
WDR61 (UniProt Q9GZS3) 0.035
USP48 isoform 8 (UniProt Q86UV5) -0.047
